Test systems include MOLT-4 leukemia; SR leukemia; RPMI-8226 leukemia; OVCAR-8 ovarian; OVCAR-5 ovarian; OVCAR-4 ovarian; SK-OV-3 ovarian; IGROV1 ovarian; OVCAR-3 ovarian; HS 578T breast; NCI/ADR-RES ovarian; T-47D breast; BT-549 breast; MDA-MB-435 melanoma; SW-620 colon; MCF7 breast; HCT-116 colon; HCC-2998 colon; KM12 colon.
What all share (assay): NCI-60 one-dose screen, 48 h (100 = growth as untreated, 0 = no growth, -100 = all killed)
What all share (conditions): 10 µM unless noted

These results are taken from PubChem BioAssay (NCI).

The panel holds about 83,000 compounds, 20% with a hit somewhere; the sample as a whole holds those more often.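 Percent growth is the endpoint: 0 to 100 indicates growth inhibition (40 means 60% inhibition), 0 means no net growth, and negative values indicate cell death.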 The source made the active and inactive calls. How the source made its calls: active means growth percent below 10; inactive means the rest.

Take `CCCCCCCCCCCCNC(c1ccccc1)C(O)c1ccccc1` (configuration not stated): the growth was 61.7% (inactive) in the assay on MOLT-4 leukemia; -14.3% (active) with SR leukemia; 18.3% (inactive) in the assay with RPMI-8226 leukemia; 67.9% (inactive) in the assay with OVCAR-8 ovarian; 92.9% (inactive) with OVCAR-5 ovarian; 10.5% (inactive) in the assay with OVCAR-4 ovarian. In addition, the growth in the assay with SK-OV-3 ovarian is 95.8% (inactive); with IGROV1 ovarian, 53.7% (inactive); in the assay with OVCAR-3 ovarian, 83.8% (inactive); in the assay on HS 578T breast, 106% (inactive); in the assay with NCI/ADR-RES ovarian, 68.8% (inactive); in the assay on T-47D breast, 70.4% (inactive). Also, the growth is 103% (inactive) in the assay with BT-549 breast; 91.4% (inactive) in the assay with MDA-MB-435 melanoma; 48.1% (inactive) in the assay on SW-620 colon; 63.7% (inactive) in the assay with MCF7 breast; 12.2% (inactive) in the assay with HCT-116 colon; 43.1% (inactive) with HCC-2998 colon. For the same compound, the growth in the assay with KM12 colon was 74.9% (inactive).

On to `C[C@@H]1C[C@@]2(C)[C@@H](CC[C@@H]3[C@@H]2CC[C@]2(C)C(=O)CC[C@@H]32)CC1=O`, for which the growth is 66.2% (inactive) in the assay on MOLT-4 leukemia; 108% (inactive) in the assay on SR leukemia; 137% (inactive) in the assay on RPMI-8226 leukemia; 62.6% (inactive) in the assay with OVCAR-8 ovarian; 93.6% (inactive) in the assay with OVCAR-5 ovarian; 103% (inactive) in the assay with OVCAR-4 ovarian. Moreover, the growth in the assay on SK-OV-3 ovarian is 120% (inactive); in the assay on IGROV1 ovarian it was 76.7% (inactive); in the assay with OVCAR-3 ovarian, 112% (inactive); with HS 578T breast it was 81.2% (inactive); in the assay on NCI/ADR-RES ovarian, 102% (inactive); in the assay with T-47D breast it was 98.9% (inactive). Moreover, the growth is 112% (inactive) in the assay with BT-549 breast; 90% (inactive) in the assay with MDA-MB-435 melanoma; 99.7% (inactive) with SW-620 colon; 99.9% (inactive) in the assay with MCF7 breast; 69.3% (inactive) in the assay on HCT-116 colon; 109% (inactive) in the assay with HCC-2998 colon. Also, the growth in the assay on KM12 colon is 115% (inactive).

`O=C1C(N2CC2)=C(N2CC2)C(=O)C(N2CC2)=C1N1CC1`: the growth in the assay with MOLT-4 leukemia was 32.9% (inactive); in the assay with SR leukemia, 2.9% (active); in the assay with RPMI-8226 leukemia it was 37.7% (inactive); in the assay on OVCAR-8 ovarian, 0.671% (active); with OVCAR-5 ovarian, -60.6% (active); with OVCAR-4 ovarian, 51.7% (inactive). Also, the growth in the assay on SK-OV-3 ovarian was -30.6% (active); with IGROV1 ovarian it was -23.5% (active); with OVCAR-3 ovarian, 4.7% (active); in the assay on HS 578T breast, 14.3% (inactive); in the assay with NCI/ADR-RES ovarian it was -27.7% (active); in the assay with T-47D breast, 30.5% (inactive). Also, the growth was -34.2% (active) with BT-549 breast; -74.7% (active) in the assay with MDA-MB-435 melanoma; 0.521% (active) in the assay with SW-620 colon; -46.1% (active) with MCF7 breast; -79.2% (active) with HCT-116 colon; -94.9% (active) with HCC-2998 colon. For the same compound, in the assay on KM12 colon, the growth is -58.6% (active).

Turning to `COc1cc(/C=C\c2cc(OC)c(OC)c(OC)c2)cc(NS(=O)(=O)c2cccc(Cl)c2)c1OC`, the growth was 9.29% (active) in the assay with MOLT-4 leukemia; 10.6% (inactive) in the assay with SR leukemia; 18.1% (inactive) in the assay on RPMI-8226 leukemia; 18.2% (inactive) with OVCAR-8 ovarian; 19.5% (inactive) with OVCAR-5 ovarian; 37.4% (inactive) in the assay on OVCAR-4 ovarian. Also, the growth was 16.9% (inactive) with SK-OV-3 ovarian; 26.3% (inactive) in the assay with IGROV1 ovarian; -36.3% (active) in the assay with OVCAR-3 ovarian; 45.4% (inactive) in the assay with HS 578T breast; 7.73% (active) with NCI/ADR-RES ovarian; 93.1% (inactive) in the assay with T-47D breast. The growth in the assay with BT-549 breast is 24.1% (inactive); in the assay on MDA-MB-435 melanoma, -20.2% (active); in the assay on SW-620 colon, 25.4% (inactive); in the assay with MCF7 breast it was 7.6% (active); with HCT-116 colon it was 2.62% (active); in the assay on HCC-2998 colon, 13.9% (inactive). Also, the growth in the assay on KM12 colon is 5.83% (active).

Consider `COC(=O)[C@@H](C)C[C@H](Cc1ccccc1)NC(=O)c1csc(CC[C@H](C(C)C)N(C)C(=O)[C@@H](NC(=O)[C@H]2CCCCN2C)C(C)C)n1`, for which the growth in the assay with MOLT-4 leukemia is 14.4% (inactive); in the assay with SR leukemia, 15.9% (inactive); with RPMI-8226 leukemia, 19.8% (inactive); in the assay on OVCAR-8 ovarian it was 20.6% (inactive); in the assay with OVCAR-5 ovarian it was 54% (inactive); in the assay with OVCAR-4 ovarian, 53.2% (inactive). Besides, the growth in the assay with SK-OV-3 ovarian was 37.7% (inactive); in the assay with IGROV1 ovarian, 32.4% (inactive); with OVCAR-3 ovarian it was -5.55% (active); in the assay on HS 578T breast, 33.2% (inactive); in the assay on NCI/ADR-RES ovarian, 53.1% (inactive); with T-47D breast, 56.8% (inactive). Further, the growth is 7.17% (active) in the assay on BT-549 breast; -48.6% (active) with MDA-MB-435 melanoma; 30.6% (inactive) in the assay with SW-620 colon; 20.3% (inactive) in the assay with MCF7 breast; 3.72% (active) in the assay on HCT-116 colon; 24.5% (inactive) in the assay on HCC-2998 colon. Besides, the growth in the assay on KM12 colon is 16.2% (inactive).

Take `C=CC[n+]1ccc(-c2cc[n+](CC=C)cc2)cc1`: the growth is 88.8% (inactive) in the assay with MOLT-4 leukemia; 93.9% (inactive) in the assay on SR leukemia; 79.9% (inactive) in the assay on RPMI-8226 leukemia; 61.3% (inactive) in the assay on OVCAR-8 ovarian; 126% (inactive) in the assay with OVCAR-5 ovarian; 37.6% (inactive) with OVCAR-4 ovarian. Further, the growth in the assay on SK-OV-3 ovarian is 108% (inactive); in the assay on IGROV1 ovarian it was 13.6% (inactive); in the assay on OVCAR-3 ovarian, 40.7% (inactive); in the assay on HS 578T breast, 116% (inactive); in the assay on NCI/ADR-RES ovarian it was 111% (inactive); with T-47D breast, 82.1% (inactive). Also, the growth in the assay with BT-549 breast was 109% (inactive); in the assay with MDA-MB-435 melanoma it was 104% (inactive); in the assay with SW-620 colon it was 114% (inactive); in the assay with MCF7 breast it was 89.7% (inactive); in the assay with HCT-116 colon, 98.5% (inactive); in the assay on HCC-2998 colon, 95.4% (inactive). In addition, the growth in the assay on KM12 colon is 65.3% (inactive).

As for `O=Cc1cn(Cc2ccc(Cl)cc2)c2ccccc12`, the growth in the assay with MOLT-4 leukemia was 90.1% (inactive); with SR leukemia, 80.9% (inactive); with RPMI-8226 leukemia, 77.1% (inactive); with OVCAR-8 ovarian, 90.1% (inactive); with OVCAR-5 ovarian it was -36.7% (active); in the assay with OVCAR-4 ovarian it was 57.5% (inactive). Moreover, the growth is 31.1% (inactive) in the assay on SK-OV-3 ovarian; 6.46% (active) with IGROV1 ovarian; 63.8% (inactive) in the assay with OVCAR-3 ovarian; 83.9% (inactive) in the assay with HS 578T breast; 90.6% (inactive) with NCI/ADR-RES ovarian; 24.4% (inactive) in the assay on T-47D breast. Moreover, the growth in the assay on BT-549 breast was 92.7% (inactive); in the assay on MDA-MB-435 melanoma, 104% (inactive); in the assay on SW-620 colon, 68.1% (inactive); in the assay on MCF7 breast it was 55.5% (inactive); with HCT-116 colon, 63.2% (inactive); in the assay with HCC-2998 colon, 98% (inactive). For the same compound, the growth in the assay on KM12 colon is 109% (inactive).

Take `COC(=O)[C@H](Cc1ccccc1)NC(=O)c1csc([C@@H](C[C@H](C(C)C)N(C)C(=O)[C@@H](NC(=O)[C@H]2CCCCN2C)C2CC2)OC(C)=O)n1`: the growth with MOLT-4 leukemia was 10.1% (inactive); with SR leukemia, 6.23% (active); in the assay on RPMI-8226 leukemia it was 10.3% (inactive); with OVCAR-8 ovarian it was 17% (inactive); in the assay with OVCAR-5 ovarian, 32.3% (inactive); in the assay with OVCAR-4 ovarian it was 49.7% (inactive). Moreover, the growth in the assay on SK-OV-3 ovarian is 4.51% (active); in the assay with IGROV1 ovarian it was 29.1% (inactive); in the assay with OVCAR-3 ovarian, -21.4% (active); in the assay on HS 578T breast, 6.85% (active); in the assay on NCI/ADR-RES ovarian it was 15.9% (inactive); in the assay on T-47D breast, 28.3% (inactive). For the same compound, the growth in the assay with BT-549 breast was 2.98% (active); in the assay on MDA-MB-435 melanoma, -44.4% (active); with SW-620 colon it was 22.8% (inactive); with MCF7 breast, 19.5% (inactive); in the assay with HCT-116 colon it was -16.9% (active); with HCC-2998 colon, 16.1% (inactive). In the assay with KM12 colon, the growth was 2.87% (active).
